# Experimental data from PubChem BioAssay.
# Activity calls are given as the source filed them. The rule behind the calls is not given here.
# Tested on: Aerobactin synthetase IucA (Klebsiella pneumoniae hvKP1)
# Experiment: IucA enzyme inhibition, primary screen, biochemical, Spectrum library (AID 1346200);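 note: 100% = wells without compound and 0% = wells lacking enzyme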
# Details: malachite green pyrophosphate, A620, at 8 µM, stronger effect = lower value
row,Compound,activity remaining
1,CC(=O)O[C@H]1CC[C@]2(C)C3=CC(=O)[C@@]4(C)C(C[C@@H]5OC6(OCC(C)CC6Br)[C@@H](C)[C@@H]54)C3CC[C@H]2C1 (stereo partly drawn),117% (inactive)
2,CO/N=C(/C(=O)N[C@@H]1C(=O)N2C(C(=O)O)=C(COC(C)=O)CS[C@H]12)c1csc(N)n1,117% (inactive)
3,CC(C)(O)[C@@H]1CC[C@](C)([C@H]2[C@@H](O)C[C@@]3(C)C4C[C@H](O[C@@H]5O[C@H](CO)[C@@H](O)[C@H](O)[C@H]5O)C5C(C)(C)[C@@H](O[C@@H]6OC[C@@H](O)[C@H](O)[C@H]6O)CC[C@@]56C[C@@]46CC[C@]23C)O1 (stereo partly drawn),93% (inactive)
4,CC(C(=O)O)c1ccc(C(=O)c2cccs2)cc1 (stereo not drawn),104% (inactive)
5,NC(=O)NC1NC(=O)NC1=O (stereo not drawn),113% (inactive)
6,CCN(CC)CCOC(=O)C(c1ccccc1)C1CCCCC1 (stereo not drawn),111% (inactive)
7,NS(=O)(=O)c1cc(C2(O)NC(=O)c3ccccc32)ccc1Cl (stereo not drawn),117% (inactive)
8,NC(Cc1ccc(Cl)cc1)C(=O)O (stereo not drawn),108% (inactive)
9,C[C@]12CCC3c4ccc(O)cc4CCC3C1CCC2=O (stereo partly drawn),103% (inactive)
10,COc1ccccc1-c1coc2cc(OC)c(OC)c(OC)c2c1=O,116% (inactive)
11,CC1Cc2ccccc2N1NC(=O)c1ccc(Cl)c(S(N)(=O)=O)c1 (stereo not drawn),101% (inactive)
12,COc1cc([C@@H]2c3cc4c(cc3[C@H](O)[C@H]3COC(=O)[C@@H]23)OCO4)cc(OC)c1OC,82.7% (inactive)
13,CCOC(=O)CCC(=O)O[C@H]1[C@H](O[C@@H]2[C@@H](C)[C@H](O[C@H]3C[C@@](C)(OC)[C@@H](O)[C@H](C)O3)[C@@H](C)C(=O)O[C@H](CC)[C@@](C)(O)[C@H](O)[C@@H](C)C(=O)[C@H](C)C[C@@]2(C)O)O[C@H](C)C[C@@H]1N(C)C,113% (inactive)
